High-throughput results deposited in PubChem BioAssay by Broad Institute.
Hedgehog inh = Hedgehog pathway signaling inhibitors, primary screen, luminescence, Shh-LIGHT2 cells, Gli-luciferase | Shh-LIGHT2 Gli-luciferase reporter, 30 h | inhibition, % (test concentration not listed) | 22,000 compounds, 2.1% hits | AID 2313, 2010;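 active means mean inhibition across valid replicates above about 65%, limit read from the data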;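 further: pathway switched on by Shh-conditioned medium diluted 1 in 25 in low serum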
MITF inh = inhibitors of MITF, primary screen, MITF inhibitor project, cell-based, luminescence. inhibition, % (test concentration not listed). 37,000 compounds, 0.28% hits. TRPM1 promoter luciferase, 24 h; in the data active means inhibition above about 85%;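 further: human melanocyte line stably carrying TRPM1 promoter luciferase reporter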
NOMO-1 viab = NOMO-1 AML cell viability reduction, primary screen, STK33 inhibitor project, CellTiter-Glo luminescence. NOMO-1 AML viability, 72 h. 37,000 compounds, 7.5% hits. inhibition, % (no concentration beside the values); in the data active means inhibition above about 80%
Large screens that a line does not name were inactive. Hits are enriched below; roughly 7.8% of the tested compounds scored in any of these assays.

CCC(Sc1n[nH]c(=O)[nH]c1=O)C(=O)O (configuration not stated)	none (no result: Hedgehog inh)
Cc1ccc(-c2nnc(Nc3cccc(O)c3)c3ccccc23)cc1S(=O)(=O)N1CCOCC1	none (no result: Hedgehog inh)
CCN(CC)CCCC(C)Nc1c2ccc(Cl)cc2nc2ccc(OC)cc12 (configuration not stated)	NOMO-1 viab 114
COc1ccc(S(=O)(=O)N(C)C[C@H]2Oc3ccc(NC(=O)CCN4CCOCC4)cc3C(=O)N([C@H](C)CO)C[C@@H]2C)cc1	none
C[C@@H]1CN([C@H](C)CO)C(=O)c2cc(N(C)C)ccc2O[C@@H]1CN(C)Cc1ccc(C(=O)Nc2ccccc2N)cc1	NOMO-1 viab 109.7 (no result: Hedgehog inh)
Cc1ccnc(SCC(=O)c2ccc([N+](=O)[O-])cc2)n1	none (no result: Hedgehog inh)
COC(=O)c1ccccc1NC(=O)COc1ccc(C)cc1C	none (no result: Hedgehog inh)
CS(=O)(=O)N(CC(=O)Nc1ccc(Cl)cc1)c1ccc(F)c(Cl)c1	NOMO-1 viab inconclusive (no result: Hedgehog inh)
C[C@]12CCC3c4ccc(O)cc4CCC3C1CCC2=O (some centres not stated)	Hedgehog inh 89
CC(C)NC(=O)Nc1cccc2c1O[C@@H](CN(C)S(=O)(=O)c1ccc(Cl)cc1)[C@H](C)CN([C@H](C)CO)C2=O	none
C[C@@H]1CN([C@@H](C)CO)C(=O)c2cccc(NC(=O)c3ccncc3)c2O[C@H]1CN(C)Cc1ccc2c(c1)OCO2	none
C[C@@H]1CN([C@@H](C)CO)C(=O)Cc2cc(NC(=O)Nc3ccccc3)ccc2O[C@@H]1CN(C)Cc1ccccc1	none
COc1ccc(NC(=O)Nc2ccc3c(c2)C(=O)N([C@H](C)CO)C[C@@H](C)[C@H](CN(C)C(=O)NC2CCCCC2)O3)cc1	none (no result: Hedgehog inh)
C[C@H](CO)N1C[C@H](C)[C@H](CN(C)Cc2ccc3c(c2)OCO3)Oc2ccc(NC(=O)Nc3ccccc3)cc2C1=O	NOMO-1 viab 93.7 (no result: Hedgehog inh)
C[C@@H]1CN([C@@H](C)CO)C(=O)Cc2cc(N(C)C)ccc2O[C@@H]1CN(C)S(C)(=O)=O	none
O=C(COC(=O)c1c(C(F)(F)F)cccc1C(F)(F)F)c1ccc(Cl)cc1	NOMO-1 viab 111
O=c1oc(-c2cccc(Cl)c2)nc2c1cnn2-c1ccccc1	NOMO-1 viab 115
C[C@@H]1CN([C@H](C)CO)C(=O)c2cc(NS(=O)(=O)c3cccs3)ccc2O[C@@H]1CN(C)Cc1ccc(Oc2ccccc2)cc1	NOMO-1 viab 105.9
O=C(Nc1ccccc1)c1cc([N+](=O)[O-])ccc1Cl	NOMO-1 viab 118
Cc1sc(NC(=O)c2cc(-c3cccnc3)nc3ccccc23)c(C(=O)NC2CCCCC2)c1C	NOMO-1 viab 98 (no result: Hedgehog inh)
C[C@@H]1CN([C@H](C)CO)C(=O)c2cccc(NC(=O)c3cnccn3)c2O[C@@H]1CN(C)Cc1ccccc1	none
Cc1ccc(S(=O)(=O)N(C)C[C@@H]2Oc3ccc(NC(=O)CCC(F)(F)F)cc3CC(=O)N([C@@H](C)CO)C[C@@H]2C)cc1	NOMO-1 viab 134
COc1ccc(S(=O)(=O)Nc2cccc3c2O[C@@H](CN(C)Cc2ccc(C(=O)Nc4ccccc4N)cc2)[C@H](C)CN([C@@H](C)CO)C3=O)cc1	none (no result: Hedgehog inh)
C[C@@H]1CN([C@H](C)CO)C(=O)Cc2cc(NS(=O)(=O)c3cccs3)ccc2O[C@H]1CN(C)Cc1ccc(Oc2ccccc2)cc1	NOMO-1 viab 88.5
O=C(CN1C(=O)c2ccccc2S1(=O)=O)Nc1cc(Cl)ccc1Oc1ccccc1	none (no result: Hedgehog inh)
Cc1ccc(S(=O)(=O)Nc2ccc3c(c2)C(=O)N([C@H](C)CO)C[C@H](C)[C@@H](CN(C)S(=O)(=O)c2cn(C)cn2)OCCCC[C@@H](C)O3)cc1	none (no result: Hedgehog inh)
C[C@H]1CN([C@@H](C)CO)C(=O)Cc2cc(NC(=O)Nc3ccc(F)cc3)ccc2O[C@H]1CN(C)Cc1ccc(C(=O)O)cc1	none (no result: Hedgehog inh)
C[C@@H]1CN([C@H](C)CO)C(=O)Cc2cc(NC(=O)c3ccncc3)ccc2O[C@@H]1CN(C)C(=O)Nc1cccc2ccccc12	none
CNC[C@H]1Oc2ccc(NC(=O)NC3CCCCC3)cc2C(=O)N([C@H](C)CO)C[C@@H]1C	none (no result: Hedgehog inh)
NC(=O)CN1C(=O)C(O)(CC(=O)c2cccnc2)c2ccccc21 (configuration not stated)	none (no result: Hedgehog inh)
C[C@H]1CN([C@@H](C)CO)C(=O)Cc2cc(NC(=O)CCC(F)(F)F)ccc2O[C@@H]1CN(C)C(=O)Nc1ccc2c(c1)OCO2	none
Clc1ccccc1-c1nnc(SCc2nc3ccccc3[nH]2)n1-c1ccccc1	none (no result: Hedgehog inh)
COc1ccc(NC(=O)Nc2ccc3c(c2)CC(=O)N([C@@H](C)CO)C[C@H](C)[C@@H](CN(C)Cc2ccc(-c4ccccc4)cc2)O3)cc1	none
C[C@H]1CN([C@@H](C)CO)C(=O)Cc2cc(NC(=O)Nc3ccc4c(c3)OCO4)ccc2O[C@H]1CN(C)CC1CCCCC1	none
CC(=O)Nc1cccc(-c2nn3c(C)nnc3s2)c1	none
C=CC(C)(C)c1[nH]cnc1/C=C1\NC(=O)C(C(C)C)NC1=O (configuration not stated)	NOMO-1 viab 106
COc1ccccc1CN1CCN(Cc2ccc(OC)c(OC)c2OC)CC1	none (no result: Hedgehog inh)
C[C@H](CO)N1C[C@H](C)[C@H](CN(C)CC2CCCCC2)Oc2ccc(NC(=O)Nc3ccc(F)cc3)cc2CC1=O	NOMO-1 viab 94.7 (no result: Hedgehog inh)
C[C@@H]1CN([C@@H](C)CO)C(=O)c2cccc(NC(=O)Nc3ccc(F)cc3)c2O[C@@H]1CN(C)C(=O)Nc1cccc2ccccc12	Hedgehog inh inconclusive, NOMO-1 viab 96.0
Cc1ccc(S(=O)(=O)Nc2ccc3c(c2)CC(=O)N([C@@H](C)CO)C[C@H](C)[C@@H](CN(C)C(=O)Nc2ccc(F)cc2)O3)cc1	none
C[C@@H]1CN([C@H](C)CO)C(=O)Cc2cc(NC(=O)Nc3ccc(C(F)(F)F)cc3)ccc2O[C@@H]1CN(C)Cc1ccc(-c2ccccc2)cc1	NOMO-1 viab 114.3
Cc1cccc(NC(=O)c2cnn(-c3ccccc3)c2NC(=O)c2ccco2)c1	none
O=C(N(c1ccccc1)c1ccc(F)cc1)C12CC3CC(CC(C3)C1)C2	none (no result: Hedgehog inh)
Cc1cccc(-n2c(SCC(=O)O)nc3sc4c(c3c2=O)CCCC4)c1	none (no result: Hedgehog inh)
O=C(CSc1nnc(-c2ccncc2)n1-c1ccccc1)Nc1ccnc2ccccc12	none (no result: Hedgehog inh)
C[C@H](CO)N1C[C@H](C)[C@H](CN(C)Cc2ccccc2)Oc2ccc(NC(=O)Cc3cn(C)c4ccccc34)cc2CC1=O	none
COc1ccccc1CCNC(=O)c1cc(-c2ccncc2)nc2c(C)c(Cl)ccc12	none (no result: Hedgehog inh)
CNC[C@@H]1Oc2ccc(NC(=O)Nc3ccc(OC)cc3)cc2CC(=O)N([C@H](C)CO)C[C@H]1C	none
CSc1sc(Cl)c2c1/C(=N\O)CC(C)(C)C2	Hedgehog inh inconclusive, NOMO-1 viab 109.5
